Calls of active or inactive are those of the source. Calls come from the whole dose curve; as a rule, active = well fitted curve in the direction sought with a large enough effect in the repeat runs; inconclusive = weak or mixed curves; inactive = flat fitted curve, though single readings scatter.
experiment: qHTS assay to test for compound auto fluorescence at 535 nm (green) in HEK293 cells (AID 720680); conditions: green autofluorescence 485/535 nm; series mostly up to 91.3 µM
Source text: U.S. Tox21 Program National Center for Advancing Translational Sciences [NCATS] NIH Chemical Genomics Center [NCGC] U.S. Environmental Protection Agency [EPA] National Institutes of Environmental Health Sciences [NIEHS] National Toxicology Program [NTP] U.S. Food and Drug Administration [FDA] Tox21 Assay Overview: Compound auto fluorescence often interferes with screening of the compound library against various biological targets and signaling pathways. Some of these compounds may have fluorophoric properties. Such properties may interfere with the assay outputs resulting in false positives and/or negatives. To decrease such complications and ensure the compound activities are relevant in terms of biological response, the Tox21 10K compound library was screened for auto fluorescence. From the fluorophores used as reporter signals in our screening assays, the auto fluorescence equivalencies of compounds against three fluorophores have been evaluated: Triamterene, Fluorescein and Rose Bengal sodium for blue, green and red fluorescence, respectively. The fluorescence intensities were measured using Excitation/Emission wavelengths at 405/460nm, 485/535nm and 540/590nm for blue, green and red labels, respectively. This assay includes the green fluorescence data.
Tox21 Assay Protocol Summary: 2,000 HEK293 cells in 5 uL of culture medium containing 10% dialyzed FBS per well were dispensed into black wall/clear bottom 1536-well plates using a Multidrop Combi Dispenser (Thermo Scientific). The assay plates were incubated for 4-5 hr at 37C to allow cell attachment to the well bottom, followed by the transfer of 23 nL compound or DMSO vehicle by a pintool work station (Kalypsys, San Diego, CA). After the assay plates were incubated overnight at 37C and 5% CO2, fluorescence intensities in the assay plates were measured by an Envision (PerkinElmer, Shelton, CT) plate reader using three labels for measuring blue, green and red fluorescence at […] 460, 535 and 590nm respectively.

SMILES	outcome
c1cc2c3c(cccc3c1)CC2	inactive
CC(C)(Cl)Cl	inactive
Nc1ccccc1C(=O)O	inactive
Cc1cccc([N+](=O)[O-])c1	inactive
O=C(NC(=O)c1c(F)cccc1F)Nc1cc(Cl)c(OC(F)(F)C(F)C(F)(F)F)cc1Cl (stereo not given)	inactive
BrCCBr	inactive
Clc1ccccc1Cl	inactive
O=c1ccc(=O)[nH][nH]1	inactive
CCCCN(CC)C(=O)SCCC	inactive
C1CN2CCN1CC2	inactive
O=c1[nH]c2ccccc2c(=O)o1	inactive
CCN(CC)CCO	inactive
CC(C)(C)C(O)(CCc1ccc(Cl)cc1)Cn1cncn1 (stereo not given)	inactive
CNC(=O)Oc1ccccc1OC(C)C	inactive
Cn1cc(-c2ccccc2)c(=O)c(-c2cccc(C(F)(F)F)c2)c1	inactive
CCCCOC(=O)c1ccccc1C(=O)OCCCC	inactive
CC(C)=C[C@@H]1[C@@H](C(=O)OCc2coc(Cc3ccccc3)c2)C1(C)C	inactive
CN1C(=O)CN=C(c2ccccc2)c2cc(Cl)ccc21	inactive
NCC(O)c1ccc(O)cc1 (stereo not given)	inactive
COc1ccc2c3c1O[C@H]1[C@@H](O)C=C[C@H]4[C@@H](C2)N(C)CC[C@@]341	inactive

SMILES	outcome
CC(Oc1ccc(Cl)cc1Cl)C(=O)O (stereo not given)	inactive
CC(C)NC(=O)N1CC(=O)N(c2cc(Cl)cc(Cl)c2)C1=O	inactive
CCCCN(CCCC)SN(C)C(=O)Oc1cccc2c1OC(C)(C)C2	inactive
CCNc1nc(NC(C)(C)C)nc(SC)n1	inactive
O=c1n(Cl)c(=O)n(Cl)c(=O)n1Cl	inactive
CC1OC(C)OC(C)O1 (stereo not given)	inactive
CCCN(CCC)N=O	inactive
Nc1c(Cl)c(Cl)nc(C(=O)O)c1Cl	inactive
O=c1[nH]c(=O)[nH]c(=O)[nH]1	inactive
Nc1ccc(Oc2ccc(N)cc2)cc1	inactive
C=C(C)CCl	inactive
CC1C=[C-]C=C1.[C-]#[O+].[C-]#[O+].[C-]#[O+].[Mn]	inactive
CN(C)CCO	inactive
Oc1ccccc1Cl	inactive
CN(C)[C@@H]1C(=O)C(C(N)=O)=C(O)[C@@]2(O)C(=O)C3=C(O)c4c(O)cccc4[C@@](C)(O)[C@H]3C[C@@H]12	inactive
CCCCCCCCCl	inactive
CN=C=S	inactive
Cc1ccc(N)cc1Cl	inactive
CCOP(=S)(OCC)Oc1cnc2ccccc2n1	inactive
CC(NC(C)(C)C)C(=O)c1cccc(Cl)c1 (stereo not given)	inactive
